Source: PubChem BioAssay (National Center for Advancing Translational Sciences (NCATS))
WRN inhibitor: blocks human WRN helicase; Potency, µM (highest dose often 114 µM), for the others: at the top dose activity change, negative = inhibition, usual class: inhibitors; WRN helicase unwinding, fluorescent forked duplex, kinetic; AID 651768; Q14191; 360,000 compounds, 0.46% hits; note: potency is the fitted concentration of half-maximal effect; % is set by controls: 0 for no effect and ±100 for the full control effect; nearly all actives have a fitted effect of over 55% in size
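Primary qHTS, 1536-well format. 20 nM WRN + compound, 15 min RT; start with 100 nM forked fluorophore/quencher duplex, 2 mM ATP (final); kinetic read ex 525/em 598 nm.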
POLI inh: inhibitors of human DNA polymerase iota. Potency, µM (doses to about 115 µM), for inactives: at the highest dose activity, negative = inhibition, most hits filed as inhibitors. 390,000 compounds, 1% hits. Pol iota fluorescent replication assay, 10 min. Q9UNA4. AID 588590; note: potency is the fitted concentration of half-maximal effect
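Fluorescent replication assay read twice, at 0 min and 10 min after adding 50 nM (final) substrate. Enzyme (10 nM) and compounds were first incubated 15 min at room temperature; enzyme-free buffer wells were negative controls.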
POLH inh: inhibitors of human DNA polymerase eta. Q9Y253. recombinant Pol eta, fluorescent DNA replication assay. Potency, µM (series often up to 114 µM), inactives show top-dose activity change, negative = inhibition, most hits filed as inhibitors. 390,000 compounds, 1.2% hits. AID 588591; note: potency is the fitted concentration of half-maximal effect; % is set by controls: 0 for no effect and ±100 for the full control effect
Target sequence (Q9Y253 whole entry, looked up): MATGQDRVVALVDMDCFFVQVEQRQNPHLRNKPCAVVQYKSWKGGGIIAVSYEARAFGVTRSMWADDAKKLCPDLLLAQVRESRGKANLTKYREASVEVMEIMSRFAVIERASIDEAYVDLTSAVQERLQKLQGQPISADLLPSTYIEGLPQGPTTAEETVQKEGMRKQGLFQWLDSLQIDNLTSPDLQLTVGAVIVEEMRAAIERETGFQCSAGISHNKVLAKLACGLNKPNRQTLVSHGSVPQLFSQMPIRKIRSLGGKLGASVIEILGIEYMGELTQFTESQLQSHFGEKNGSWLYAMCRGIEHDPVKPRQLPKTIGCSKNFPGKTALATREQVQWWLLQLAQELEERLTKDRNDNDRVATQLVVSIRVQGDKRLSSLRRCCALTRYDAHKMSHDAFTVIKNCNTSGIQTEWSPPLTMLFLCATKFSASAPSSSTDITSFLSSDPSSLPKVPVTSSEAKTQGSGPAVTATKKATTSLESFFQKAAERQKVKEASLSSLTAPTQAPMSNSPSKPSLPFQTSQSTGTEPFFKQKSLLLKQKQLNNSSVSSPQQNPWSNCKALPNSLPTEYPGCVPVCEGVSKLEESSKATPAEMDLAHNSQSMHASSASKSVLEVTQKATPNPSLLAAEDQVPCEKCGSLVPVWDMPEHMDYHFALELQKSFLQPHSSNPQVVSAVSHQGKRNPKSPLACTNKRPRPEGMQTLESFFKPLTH
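Pol eta at 10 nM preincubated with compounds 15 min at room temperature; reaction started with fluorescent substrate (50 nM final) and read kinetically at 0 and 10 min.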
PI5P4K alpha inh: PI5P4K alpha (human) kinase inhibition | P48426 | PI5P4Kalpha enzyme, ADP-Glo luminescence, 60 min; hits give low values | max response, % | 330,000 compounds, 1.2% hits | AID 652105; active = max response of -50% or lower; inconclusive = between -30% and -50%; inactive = -30% or higher; note: value at the top dose of about 77 µM; % is set by controls: 0 for no effect and ±100 for the full control effect
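qHTS, 1536-well: enzyme/substrate mix, compound by pin tool, 5 microM ATP final; RT 60 min; ADP-Glo reagents 1 (45 min) then 2 (30 min); luminescence.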
Pol kappa inh: DNA polymerase kappa (human) inhibition; Q9UBT6; purified Pol kappa, fluorescent DNA synthesis assay, 10 min; Potency, µM (titrated, usually from 107 µM), without a hit: at the top dose activity, negative = inhibition, most hits filed as inhibitors; 400,000 compounds, 0.53% hits; AID 588579; note: potency is the fitted concentration of half-maximal effect; % is set by controls: 0 for no effect and ±100 for the full control effect
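Fluorescent qHTS in 1536-well format: enzyme (10 nM) and compound sat 15 min at room temperature before 50 nM substrate (final) was added. Signal taken at 0 and 10 min; no-enzyme buffer wells were negative controls.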
Pol beta inh: DNA polymerase beta (human) inhibition. AID 485314. Potency, µM (doses to about 114 µM), inactives show top-dose activity change, negative = inhibition, hits mostly inhibitors. 340,000 compounds, 1.3% hits. Pol beta primer extension/strand displacement, fluorescence kinetic; note: potency is the fitted concentration of half-maximal effect; % is set by controls: 0 for no effect and ±100 for the full control effect
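Enzyme-only controls used 10 nM Pol beta; buffer lacking enzyme served as negative control. Compound preincubated 15 min, then 50 nM substrate added; 0 and 10 min reads at room temperature.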
PGK validate: validation of Trypanosoma brucei phosphoglycerate kinase inhibitors; TbPGK coupled GAPDH assay, Kinase-Glo luminescence; shares compounds with Pol kappa inh; 500 compounds, 79% hits; AID 686980; Potency, µM (series often up to 57.5 µM), for the others: at the highest dose activity change, negative = inhibition, most hits filed as inhibitors; note: potency is the fitted concentration of half-maximal effect; % is set by controls: 0 for no effect and ±100 for the full control effect; nearly all actives have a fitted effect of over 65% in size
Pol iota confirm: Confirm cherry-picked inhibitors of human polymerase iota; Pol iota primer extension, TAMRA/BHQ fluorescence; Potency, µM, usual class: inhibitors; 1,500 compounds, 77% hits; shares compounds with Pol kappa inh; AID 720496; note: potency is the fitted concentration of half-maximal effect
* = called active by the depositor; ? = inconclusive; / = not tested or not shown; [ ] = dose if it differs, or a comment. Only some compounds are listed: those with a hit (about 2.8% of all), similar ones and a draw of the others. Unless noted, calls come from the whole dose curve; as a rule, active = well fitted curve in the direction sought with a large enough effect; inconclusive = small, poorly fitted or top-dose-only effect, or another doubt; inactive = no such curve, though single readings can be large; an effect the other way counts as inactive or inconclusive.

SMILES | WRN inhibitor | POLI inh | POLH inh | PI5P4K alpha inh | Pol kappa inh | Pol beta inh | PGK validate | Pol iota confirm
N#Cc1ccc(C(C(=O)NC2CCCCC2)n2c(=O)c(-c3cc4ccccc4[nH]3)nc3ccccc32)cc1 (stereo unspecified) | -2% | / | / | -3 | / | / | / | /
Cc1cccc(C(=O)Nc2ccc(C(=O)N/N=C/c3cccnc3)cc2)c1 | 0% | 37% | -14% | 3 | -8% | 18% | / | /
O=C(NN1C(=O)/C(=C/c2cccs2)SC1=S)c1ccncc1 | ? | 76% | 5% | -22 | -9% | 8% | / | /
COc1ccccc1C(=O)NC(CCSC)C(=O)NCCCn1nc(C)cc1C (stereo unspecified) | -5% | 33% | -7% | 8 | -16% | / | / | /
COc1ccc(C2=Nc3ccccc3NC(=O)C2N(Cc2ccccc2)C(=O)C2=NNC(=O)CC2)cc1 (stereo unspecified) | -4% | / | / | 1 | / | / | / | /
COc1ccc(-c2cc3c(nn2)-c2ccccc2C3=O)cc1 | -4% | 187% | -21% | ? | -3% | 37% | 4.6µM* | /
CCc1ccccc1NC(=O)CN(C)C(=O)c1cccc(S(=O)(=O)N2CCCCCC2)c1 | 2% | 20% | -5% | 0 | -7% | / | / | /
CCn1c(C)cc(C(=O)COC(=O)c2ccccc2[N+](=O)[O-])c1C | 3% | 3% | -19% | -12 | -5% | / | 15µM* | /
Nc1c(C(=O)N/N=C/c2ccc(Cl)cc2)cnn1-c1ccccc1 | -24% | 147% | -10% | -1 | -11% | -8% | / | /
Cc1ccnc(NC(=O)c2ccc3c(c2)OCO3)c1 | 9% | 140% | -2% | -25 | -10% | 3% | 21µM* | /
COc1ccc(CNS(=O)(=O)c2ccc3c(c2)NC(=O)C(C)C(=O)N3)cc1 (stereo unspecified) | / | 6% | -9% | / | -9% | 1% | / | /
Cc1ccc(NC(=O)CS(=O)CC(=O)Nc2ccc(N3CCOCC3)cc2)cc1Cl (stereo unspecified) | -35% | 18µM* | ? | -13 | ? | 25µM* | / | ?
Cc1cccc(C(=O)NC(=S)Nc2cccc3nc(C)ccc23)c1 | -33% | 32µM* | ? | -9 | -8% | 25µM* | / | ?
CCOc1ccc(/C=N/NC(=O)c2[nH]ncc2Br)c(O)c1 | -7% | 21% | -7% | ? | -1% | 23% | 18µM* | /
COc1ccc(-c2nc3sc(CCNC(=O)C(=O)Nc4cccc(NC(C)=O)c4)c(C)n3n2)cc1 | / | 4% | ? | / | -1%[60.1 µM] | 13µM* | / | ?
CCCCC[C@H](O)/C=C/[C@@H]1[C@@H](C/C=C\CCCC(=O)OC)[C@@H](O)C[C@H]1O | 12% | 1.3µM* | ? | 1 | -10% | 24% | 4% | /
COc1ccc(CN2[C@@H](CC(C)=O)c3ccc(/C=C/C(C)=O)cc3S2(=O)=O)cc1 | -9% | ? | ? | 1 | -1% | / | / | /
CN(C1CCCCC1)S(=O)(=O)c1ccc2c(c1)c(=O)c(C(=O)NCCc1ccc(Cl)cc1)cn2C | / | 6% | -26% | / | -4% | 7% | / | /
CCC(C)NC(=O)c1ccc2nc(-c3cccs3)c(-c3cccs3)nc2c1 (stereo unspecified) | / | ? | / | / | 1% | / | / | /
CCOc1ccc(NC(=O)c2ccc3c(SCC(=O)O)c4c(nc3c2)CCCC4)cc1 | -11% | 41% | ? | -9 | 8% | -2% | / | /
Cc1cc(C)c2c(=O)n(CC(=O)N3CCC(Cc4ccccc4)CC3)sc2n1 | / | / | / | / | / | 12% | / | /
CCCCNc1cc(NC2CCCCC2)c2c3c(onc13)-c1ccccc1C2=O | / | ? | 71µM* | / | -7% | ? | / | 60*
O=C(NCCCN1CCOCC1)C(C(=O)NCCCN1CCOCC1)c1ncc(C(F)(F)F)cc1Cl | 9% | -10% | -6% | -12 | 7% | -1% | / | /
